Laboratory results taken from the supplement of paper PMC10849652.
Of roughly 7,900 targets only a part is listed; those with a hit were picked by preference. About 0.6% of all pairs of compound and target were hits.

Target: AAK1 (UniProt A0A096LP25)
Assay: log2 fold change, soluble protein after heating vs DMSO (PISA); higher = thermal stabilisation; K562 cells, 10 uM, 30 min; active = over 0.2 and 3.5 SD of the protein, either way, in both replicates (recomputed)
Procedure, shortened: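 Thermal stability values are relative to control samples and come from duplicates. They are expressed as log2 fold changes. For measurement, K562 cells (2×10^6 cells/mL) received 10 μM compound for 30 min, and aliquots were heated for 3 min over 48°C-58°C, pooled, and extracted at 4°C in PBS with 0.5% NP-40. Soluble protein, the supernatant after 21,000xg for 90 min, was quantified by TMTpro 16plex LC-MS/MS with equalised channel sums.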

log2 fold change, inactive:
CN1CCN(c2nc(C3=C(c4c[nH]c5ccccc45)C(=O)NC3=O)c3ccccc3n2)CC1 [sotrastaurin] -0.005, Cc1ccc(NC(=O)c2cccc(N(C)C)c2)cc1NC(=O)c1ccc(O)cc1 -0.011, CC(C)(O)CC(=O)NCCn1ccc2ncnc(Nc3ccc(Oc4cccc(C(F)(F)F)c4)c(Cl)c3)c21 -0.034, CC[C@@H]1C(=O)N(C)c2cnc(Nc3ccc(C(=O)NC4CCN(C)CC4)cc3OC)nc2N1C1CCCC1 -0.086, O=C1NC(=O)C(c2cnc3ccccn23)=C1c1cn2c3c(cc(F)cc13)CN(C(=O)N1CCCCC1)CC2 -0.159, CCCc1cc(C)[nH]c(=O)c1CNC(=O)c1cc(-c2ccnc(N3CCN(C)CC3)c2)cc2c1cnn2C(C)C -0.026, CN1CC[C@H](c2c(O)cc(O)c3c(=O)cc(-c4ccccc4Cl)oc23)[C@H](O)C1 [alvocidib] -0.009, Cc1cc(Nc2cc(N3CCN(C)CC3)nc(Sc3ccc(NC(=O)C4CC4)cc3)n2)n[nH]1 [tozasertib] 0.152, CNC(=O)c1ccccc1Nc1nc(Nc2ccc(N3CCOCC3)cc2OC)ncc1Cl 0.333, Cn1cc(-c2ccc3nnc(C(F)(F)c4ccc5ncccc5c4)n3n2)cn1 -0.079, C[C@@H](Oc1cc(-c2cnn(C3CCNCC3)c2)cnc1N)c1c(Cl)ccc(F)c1Cl [crizotinib] 0.124
